Compound activity as filed in PubChem.
The list is not random: actives were taken first. Their share in the collection is about 3.3%.
RE007 growth inh: less growth of the S. pombe RE007 Vpr strain; S. pombe RE007 Vpr strain, BacTiter-Glo ATP luminescence, 24 h; Potency, µM (doses to about 92.2 µM), without a hit: top-dose activity change, negative = less growth, most hits filed as inhibitors; actives 0.21% (n = 360,000); AID 651644; active = well fitted falling curve with a large enough effect; inconclusive = small, poorly fitted or top-dose-only effect; inactive = no such curve, though single readings can be large or run the other way; also: nearly all actives have a fitted effect of over 50% in size
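Fission yeast strain RE007, carrying one chromosomally integrated HIV-1 vpr copy, was seeded at OD 0.01 in PMG+AL medium with 23 nL pinned compound. After 24 h at 30 °C and 99% humidity, viability was read by BacTiter-Glo luminescence.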
FBPA Giardia inh: inhibitors of Giardia lamblia fructose-1,6-bisphosphate aldolase; A8B2U2; purified Giardia FBPA; Potency, µM (top dose mostly 59.6 µM), for inactives: at the highest dose activity, negative = inhibition, hits mostly inhibitors; actives 0.71% (n = 290,000); AID 2451; also: nearly all actives have a fitted effect of over 55% in size
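40 nM FBPA preincubated 10 min at RT with compound (up to 57.5 uM final), then substrate plus GAPDH/TPI/NAD/arsenate coupling and diaphorase/resazurin added. Fluorescence read after 20 min at RT, 525/598 nm.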
Sm TGR inh: blocks Schistosoma mansoni thioredoxin glutathione reductase; actives 3% (n = 360,000); AID 485364; Q962Y6; Potency, µM (doses to about 114 µM), for the others: at the highest dose activity change, negative = inhibition, most hits filed as inhibitors; purified TGR, DTNB reduction, TNB absorbance 405 nm; also: nearly all actives have a fitted effect of over 60% in size
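Kinetic colorimetric format: TGR-catalysed, NADPH-driven DTNB reduction monitored via TNB absorbance. Enzyme dispensed at 20 nM; compound exposure 15 min at room temperature before reaction start.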
LmPK inhibitor: LmPK (Leishmania mexicana) enzyme inhibition; Q27686; purified LmPK, Kinase-Glo ATP luminescence, 1 h; Potency, µM (doses to about 57.5 µM), for the others: top-dose activity change, negative = inhibition, actives largely listed as inhibitors; actives 0.37% (n = 290,000)
Target sequence (Q27686 whole entry, looked up): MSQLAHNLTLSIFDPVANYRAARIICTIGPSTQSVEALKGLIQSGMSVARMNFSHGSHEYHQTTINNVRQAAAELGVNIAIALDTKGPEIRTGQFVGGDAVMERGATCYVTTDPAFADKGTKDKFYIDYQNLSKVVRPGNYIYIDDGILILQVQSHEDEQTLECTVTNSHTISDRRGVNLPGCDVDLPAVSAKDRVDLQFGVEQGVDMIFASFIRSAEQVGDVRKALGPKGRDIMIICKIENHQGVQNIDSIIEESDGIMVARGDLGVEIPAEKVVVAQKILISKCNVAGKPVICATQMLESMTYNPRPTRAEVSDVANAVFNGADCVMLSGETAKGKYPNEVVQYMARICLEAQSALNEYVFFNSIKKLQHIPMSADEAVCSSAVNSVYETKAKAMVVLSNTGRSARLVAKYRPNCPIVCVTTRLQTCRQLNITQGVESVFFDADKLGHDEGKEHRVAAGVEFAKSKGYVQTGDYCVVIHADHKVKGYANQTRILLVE
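Pyruvate kinase activity monitored as ATP production (luciferase luminescence). Conditions: 0.1 nM enzyme, 0.5 mM PEP, 0.1 mM ADP, 1 h, RT; normalized against uninhibited and no-enzyme wells.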
TbPYK inhibitor: T. brucei pyruvate kinase inhibition. Potency, µM (top dose mostly 76.8 µM), inactives show at the highest dose activity, negative = inhibition, most hits filed as inhibitors. TbPYK enzyme, Kinase-Glo Plus ATP luminescence, 45 min. AID 624173. actives 0.12% (n = 410,000). Q57TT1; also: nearly all actives have a fitted effect of over 50% in size
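TbPYK + substrate in 50 mM TEA pH 7.2, 100 mM KCl, 10 mM MgCl2, 0.05% BSA, 0.01% Tween-20; cpd pinned; ADP 130 uM final; 45 min RT; Kinase-Glo Plus 10 min; luminescence endpoint.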
* marks the source's active call; other numbers are inactive results; [ ] = another dose, or the depositor's remark. Unless noted, calls follow the shape of the dose curve; as a rule, active = well fitted curve in the direction sought with a large enough effect; inconclusive = small, poorly fitted or top-dose-only effect, or another doubt; inactive = no such curve, though single readings can be large; an effect the other way counts as inactive or inconclusive. % is scaled to controls: 0 for no effect and ±100 for the full control effect; potency is read from the fitted curve at half-maximal effect.

How did O=C1C2CC=C(Cl)CC2C(=O)N1CCN1CCOCC1 (stereo unspecified) do in these assays?
RE007 growth inh: 7.7%; FBPA Giardia inh: -7.5%; Sm TGR inh: -1.4%; LmPK inhibitor: -6.4%; TbPYK inhibitor: 1.0%

How did COc1ccccc1C(=O)N(Cc1ccco1)C1CCS(=O)(=O)C1 (stereo unspecified) do in these assays?
RE007 growth inh: 1.8%; FBPA Giardia inh: 4.9%; Sm TGR inh: 35.5µM*; LmPK inhibitor: 3.3%; TbPYK inhibitor: -5.0%

How did COCCN(Cc1cc2cc(C)ccc2[nH]c1=O)S(=O)(=O)c1ccc(Cl)cc1 do in these assays?
RE007 growth inh: -6.1%; FBPA Giardia inh: 5.9%; Sm TGR inh: -23.2%; LmPK inhibitor: 1.1%; TbPYK inhibitor: 0.1%

How did O=C(COC(=O)c1ccco1)NCc1ccccc1Cl do in these assays?
RE007 growth inh: -2.6%; FBPA Giardia inh: -0.5%; Sm TGR inh: 8.0%; LmPK inhibitor: -1.5%; TbPYK inhibitor: inconclusive

How did Cc1ccc2c(CN3CC(C)CC(C)C3)cc(=O)oc2c1 (stereo unspecified) do in these assays?
RE007 growth inh: 2.2%; FBPA Giardia inh: 5.6%; Sm TGR inh: 89.1µM*; LmPK inhibitor: 2.8%; TbPYK inhibitor: 4.3%

Results for COCCN(CC(=O)Nc1cccc(C)c1C)C(=O)c1ccc2c(c1)OCO2 ?
RE007 growth inh: 8.8%; Sm TGR inh: 1.6%; TbPYK inhibitor: -2.3%

What do the screens show for `COCCn1c(-c2ccc(-c3ccccc3Cl)o2)nc2c1c(=O)[nH]c(=O)n2CC(C)C`?
RE007 growth inh: -0.7%; FBPA Giardia inh: -0.5%; Sm TGR inh: 31.6µM*; LmPK inhibitor: -0.2%; TbPYK inhibitor: -7.1%

What do the screens show for `CCOn1c(=O)c(-c2cccc([N+](=O)[O-])c2)[n+]([O-])c2ccccc21`?
RE007 growth inh: -2.8%; FBPA Giardia inh: 2.4%; Sm TGR inh: -3.6%; LmPK inhibitor: -2.8%; TbPYK inhibitor: -4.0%

Results for CCOCCCn1c(-c2ccc(Cl)cc2)n[nH]c1=S ?
RE007 growth inh: -14.7%; FBPA Giardia inh: 6.9%; Sm TGR inh: 3.0%; LmPK inhibitor: inconclusive; TbPYK inhibitor: 8.91µM*

What do the screens show for `CC/C(=N\Nc1ccnc2cc(Cl)ccc12)c1ccc(O)cc1`?
RE007 growth inh: 3.4%; FBPA Giardia inh: 1.5%; Sm TGR inh: 50.1µM*; LmPK inhibitor: 1.8%; TbPYK inhibitor: 3.1%

How did NC1=C(Cl)C(=O)c2ccccc2C1=O do in these assays?
RE007 growth inh: 25.1µM*; TbPYK inhibitor: -31.5%

Results for CCn1c(SCC(=O)c2[nH]c(C)c(C(C)=O)c2C)nnc1-c1cccs1 ?
RE007 growth inh: 7.9%; FBPA Giardia inh: -27.1%; Sm TGR inh: -27.8%; LmPK inhibitor: 0.4%; TbPYK inhibitor: -6.7%

How did O=C1NC(=S)S/C1=C\c1coc2ccc(O)cc2c1=O do in these assays?
RE007 growth inh: 2.4%; FBPA Giardia inh: 27.9%; Sm TGR inh: -28.9%; LmPK inhibitor: -7.3%; TbPYK inhibitor: -4.1%

How did CN(C)N1C(=O)CC(N2CCCC2)C1=O (stereo unspecified) do in these assays?
RE007 growth inh: inconclusive; FBPA Giardia inh: -6.3%; Sm TGR inh: 22.4µM*; LmPK inhibitor: -2.8%; TbPYK inhibitor: -3.8%

How did CCC[C@@H](CN[C@@H](CNC)[C@H](C)CC)NCC1CCC(C(C)(C)C)CC1 (stereo partly specified) do in these assays?
RE007 growth inh: 1.0%; FBPA Giardia inh: inconclusive; Sm TGR inh: 0.5%; LmPK inhibitor: -1.2%; TbPYK inhibitor: 1.4%

What do the screens show for `C=CCN1C(=O)/C(=C/c2ccc(-c3ccc(F)cc3)o2)SC1=S`?
RE007 growth inh: 4.1%[18.4 µM]; FBPA Giardia inh: -11.7%; Sm TGR inh: 25.1µM*; LmPK inhibitor: -6.3%; TbPYK inhibitor: -2.6%

Results for CC1=CC(c2ccc(Cl)cc2)n2nc(NC(=O)CCC(=O)O)nc2N1 (stereo unspecified) ?
RE007 growth inh: 16.6%; FBPA Giardia inh: -16.6%; Sm TGR inh: 10µM*; LmPK inhibitor: 0.1%; TbPYK inhibitor: -18.2%

How did O=[N+]([O-])c1ccc(Oc2cccc3cccnc23)c([N+](=O)[O-])c1 do in these assays?
FBPA Giardia inh: 19.9µM*; Sm TGR inh: 0.8%; LmPK inhibitor: 1.5%; TbPYK inhibitor: -11.9%

Results for Cc1c([N+](=O)[O-])c(C(=O)N2CCCC2)nn1C ?
RE007 growth inh: 1.3%; FBPA Giardia inh: 9.7%; Sm TGR inh: 1.1%; LmPK inhibitor: -5.2%; TbPYK inhibitor: -19.1%

What do the screens show for `CCOC(=O)C1=CC[C@@H](c2cccc(C)c2)N(S(=O)(=O)c2ccc(C)cc2)[C@H]1C(=O)OCC`?
RE007 growth inh: 13.5%; Sm TGR inh: 3.8%; TbPYK inhibitor: -2.7%

What do the screens show for `O=C(c1c(F)cccc1F)N1CCN(c2ncccn2)CC1`?
RE007 growth inh: 15.4%; FBPA Giardia inh: 1.3%; Sm TGR inh: -0.2%; LmPK inhibitor: 3.8%; TbPYK inhibitor: -1.5%

What do the screens show for `O=C1C=CC2(O[C@H](c3ccccc3)[C@@H](c3ccccc3)O2)[C@H](Sc2ccccc2O)C1`?
RE007 growth inh: 39.8µM*; TbPYK inhibitor: inconclusive

What do the screens show for `COc1ccc(C(=O)n2nc(-c3ccco3)nc2NCc2cccs2)cc1`?
Sm TGR inh: 11.2µM*; TbPYK inhibitor: -18.0%

How did Cc1cccc(OCC(=O)NC(=S)N2CCCc3ccccc32)c1 do in these assays?
RE007 growth inh: 0.1%; Sm TGR inh: 17.7%; LmPK inhibitor: -1.2%; TbPYK inhibitor: -29.4%

Results for COc1ccc(OCC(=O)Sc2ccc(C)cc2)cc1 ?
RE007 growth inh: -26.7%; FBPA Giardia inh: 2.5%; Sm TGR inh: 3.16µM*; LmPK inhibitor: 4.0%; TbPYK inhibitor: -14.6%

How did COc1ccc2[nH]cc(CCNS(=O)(=O)c3ccc(C)cc3)c2c1 do in these assays?
RE007 growth inh: 12.9%; FBPA Giardia inh: -6.0%; Sm TGR inh: -20.0%; LmPK inhibitor: 0.4%; TbPYK inhibitor: -22.7%

What do the screens show for `CC(C)S(=O)(=O)c1csc(NC(=O)Nc2cc(Cl)ccc2Cl)c1Cl`?
RE007 growth inh: 7.0%; FBPA Giardia inh: inconclusive; Sm TGR inh: 1.9%; LmPK inhibitor: 2.6%; TbPYK inhibitor: -1.0%

How did CCOC(=O)C1CCN(C(c2cccc(F)c2)c2c(O)cc(C)n(Cc3ccco3)c2=O)CC1 (stereo unspecified) do in these assays?
Sm TGR inh: 10µM*; TbPYK inhibitor: 3.3%

How did COc1ccc(CC(=O)Cc2ccc(OC)c(OC)c2)cc1OC do in these assays?
RE007 growth inh: -3.0%; TbPYK inhibitor: 4.1%

What do the screens show for `CCOC(=O)C1CCN(C(c2ccc(SC)cc2)c2c(O)cc(C)n(Cc3ccco3)c2=O)CC1` (stereo unspecified)?
Sm TGR inh: 5.01µM*; TbPYK inhibitor: -6.8%
